# Measured values as given in paper PMC5540273 (PLoS ONE, 2017).
# Experiments:
# BIKE = system: T1, BIKE
# T1 construct: gene BMP2K
# BRK = system: T2, BRK
# T2 construct: gene PTK6
# 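Further: kd values determined as follow-up on hits from a single-replicate KINOMEscan panel screen.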
smiles,measurement,setting,value
O=S(=O)(c1ccc(-c2ccnc3[nH]ccc23)cc1)N1CCCC1 [GSK846226],Kd,BIKE,7.2 µM
Cc1ccc(NC(=O)Nc2cccc(C(F)(F)F)c2)cc1 [GSK955403],Kd,BMPR1A,> 10 µM
O=C1NC(=O)C(N2CCc3ccccc32)=C1c1ccccc1Cl [SB-373598],Kd,BMPR2,> 10 µM
NC(=O)c1nnc2ccccc2c1N,Kd,BMX,> 10 µM
Cc1c(O)cccc1Nc1ccnc2ccc(C(F)(F)F)cc12.Cl [GW466413],Kd,BRK,0.19 µM
O=C(O)COc1ncnc2cc(-c3ccc4[nH]ncc4c3)sc12,Kd,BRK,> 10 µM
Cl.Oc1ccc(-c2nc(-c3ccccc3)[nH]c2-c2ccncc2)cc1 [SB-428218],Kd,BUB1,0.56 µM
CN(C)CCN(C)C(=O)c1cc(-c2ccncc2)c(-c2ccc(Cl)c(O)c2)o1.Cl.Cl [SB-710397],Kd,BUB1,0.39 µM
